# Assay results from the supplement of paper PMC11417369.
# Over roughly 25,000 sequences, “ln(normalized median fluorescence intensity)” has its median near 7.1; the highest 2% begin near 10. This excerpt belongs to a sample that is enriched for the highest values.
# Tested on: PfSIP2 AP2 domain 1 (GST-tagged)
# Assay: gcPBM binding intensity (ln(normalized median fluorescence intensity)); higher = stronger DNA binding
# Method in brief: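 Using an Agilent 4 × 180k array, primer-extended double-stranded 36-bp intergenic genomic probes and negative controls were exposed for 1 h to GST-fused P. falciparum DNA-binding domains expressed in E. coli. Binding was carried out in 1× PBS with 1% milk, 0.2 mg/ml BSA, 0.5% salmon testes DNA and 0.03% Triton X-100, and protein was detected with Alexa488 anti-GST antibody and a 488 nm scan. Binding intensity is the highest Masliner-normalised natural-log median intensity across replicate spots of either probe orientation.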
row,Sequence,gcPBM binding intensity (ln)
1,GATAAATAATAATAAGGTACACATAAAATATTCCTT [XGTACX_site2963],6.86
2,TTTTTTAAAATATATATAATGAATTTTTTTTTTTTT [CACACA_negctrl_site1577],7.05
3,AATAAATTCATGATAGTGCAAAAATTATTTTTGTTA,8.49
4,ATATATATATAGTGCACACTTAAGAATATAAAGAGG [CACACA_site1151],10.1
5,TTTTATTTATTATTATGTACACACTATATTAAAACA [XGTACX_site1265],7.13
6,TATATAATAAGATATGCATGCACATGTAAAATGAAT [TGCATGCA_site499],8.94
7,AATATTTTAAGGCACACACACAAAAAAAAAAAAAAA [CACACA_site2890],7.22
8,TTATGGTGCATGAAATCACACATTGATATATATGCT [CACACA_site5352],11.3
9,TATGTATGTTAGTGTGCACACATAAATATTATATAT [CACACA_site9121],9.26
10,ATATGTATAAATATAAATATATATATATATATATAT [CACACA_negctrl_site705],9.63
11,TTATATAATCCTTTCAAACACACAAAATATAATTAA [CACACA_site1830],6.91
12,ATATTATATAATAATGCATGCACCTTATTTTCATTT [TGCATGCA_site405],11.3
13,AGTGCATAATATTTATGTACGTATCACATATATTTT [XGTACX_site5166],9.05
14,TCCCTGATGTTATTTAATATACCATAAAAAAAAAAA [CACACA_negctrl_site1472],7.22
15,AACAAATATATTAACACACAAACATATAAACCAATG [CACACA_site3970],7.19
16,ATGTTTTGTAAAATGATTAAATATTAAGATTCAATA [CACACA_negctrl_site1743],6.7
17,AAATTTAACAACTTCAAACACACAATATATATATAT [CACACA_site2092],8.91
18,TTTGTTCTTTTTGAAGTGCACTGAAATATAACAAAA,10.7
19,TATATATAATATACATGTACAAATGTATTTAAAAAT [XGTACX_site6090],7.07
20,GTAATAAGAATTATAGTGCAATGTAATACATTTATA,7.97
21,ATTTTTTTTTCTTTCGCACACGTGAAAGAATTTCTA [CACACA_site2052],7.13
22,GTAAGAAAGAAAGGAAGTACGTAAGAAAGTAAGAAC [XGTACX_site1239],7.27
23,ACTTTTTTTTTGTGTGTGCACTCGATTATATACATA [GTGCAC_site9846],10.3

row,Sequence,gcPBM binding intensity (ln)
1,TATTTATTTTTTTTTGTGCACTTAATATAATCTTAC,10.4
2,ATATATAACGGGCACACACACATTTACGTATGAATA [CACACA_site1833],7.39
3,AATATATACCAACATAAATATATATATATATATATA [TGCATGCA_negctrl_site334],9.89
4,AACAATAAAAATAATTGTACAAGTCTAAAAAAAATT [XGTACX_site20],6.86
5,TGGCTTATTCAGAAATGTACACATATAAATATATAT [XGTACX_site3765],7.11
6,TTATATGCATAAAAAGGTACACATATATAAATAAAT [XGTACX_site6894],7.12
7,TATCATATATGAAGGTGTACGATTTATTATATAAAT [XGTACX_site7010],7.04
8,TTTTTTTTTTGATGTTGTACATATATATTATATATA [XGTACX_site6377],7.17
9,ATTCGTCACATTTTTTGATATATATATATATATATA [CACACA_negctrl_site1785],9.68
10,ATATATATTGTACTAGTGCATATATATACATATATT,8.43
11,AGTTTTATATAAGCTTGTACTTAATATTATTAAGTA [XGTACX_site5919],6.99
12,AAATTAAAGGCATAAAAGAAAATATTTAATAAAAAA [CACACA_negctrl_site1689],6.57
13,GTCCTCATCCACTATGCACACAAAAAAGAAATACAC [CACACA_site9131],8.48
14,TGAATTATAAATTATAGTACTTTATAATATGAACAT [XGTACX_site2317],6.81
15,TTATAAAAAATTTTAGTGCATATATGATTTATATAT [GTGCAC_site9831],8.21
16,TGCTTATATATACGTGCACACATATATATAAGATAT [CACACA_site8516],9.74
17,ATAGGACCTATGTGCCCATGGGTACATTAAAAAAAA [CACACA_negctrl_site1465],6.83
18,TATATATATTAGTGTGCACACTTTTTATTTTTATCC [CACACA_site8506],8.6
19,TATATATTGTTATATACACACATGTATTTAAAAAAT [CACACA_site5737],6.91
20,TCAACCAAAACATAAGCATGCAATATATTTTTATAC [TGCATGCA_site560],7.16
21,TTTTTCCTATTTTTAGTGCACATATAAATAAATAAA [GTGCAC_site9821],10.7
22,CACCCATAAATATACACACGCACAACACAAAATAAA [CACACA_site2903],7.52
23,ACATATTTTATTTTTTGTACACATATATTATTTTTT [XGTACX_site6528],7.28

row,Sequence,gcPBM binding intensity (ln)
1,TATATATTTTTATGTGTGCACTGTTTCATAAAAGAA,10.9
2,ATTAAAAATATAGTCACACATACACCCATATATATT [CACACA_site5394],6.92
3,AAGAAAAATATATATATAAATAAATAAATATATATA [TGCATGCA_negctrl_site330],6.98
4,AAAAAAAAAACATACACACACACAAATATTTATATA [CACACA_site437],6.94
5,ATATTATAATTGAAGGTGCAAAATGTAATATAGATA [GTGCAC_site9661],10.6
6,AAATGAAAAATAAGGAAAAAAAAAAAAAAAAAAAAA [CACACA_negctrl_site1715],6.88
7,AAAAAATTATAAAAGTGTACATATATATATATATAT [XGTACX_site154],9.3
8,TCTTTTCTCGGAAGGGTGCAAGGAATTAATGAAATA [GTGCAC_site9706],11.1
9,CATATTCCCCCCCACACACACACACGCATACATACC [CACACA_site7148],10.1
10,CATTTTATTTTCTTTGTGCACAAAAATATTTTTTCT,8.78
11,TGGGCACCCATATACACACACAAATACAATGATAAA [CACACA_site4762],8.64
12,GGGTTTTTTATTAATACATGCATGGAAACGCACTAT [TGCATGCA_site1000],10.3
13,ATATATAAATATAGCATACACACAAAAAAATAAAAT [CACACA_site2332],7.11
14,CATTTATATAAAGAATGTACACACAGAAATGCACAC [XGTACX_site4718],8.37
15,TATATTTTATATATGGTGCAACTTTTATTTAAATAA,10.6
16,TGTTTTGTTGTGTATTGTACTAATATAAATATATAA [XGTACX_site1852],7.41
17,TACTTTTATATGAATACACACAGGAATATAAATATG [CACACA_site7647],7.2
18,TATTAATATTTACACACATGCGCACACATAAATAAA [TGCATGCA_site609],9.31
19,TCGAATATCTTATAGGTGCATCATAAATACATATGT,10.8
20,AAAAATAAAGGGTGTGCACACAAAAATATATATATA [CACACA_site1727],9.1
21,ATATATATATATATTGTGCACAAAAAAAAATAAGCA,9.29
22,ATTATAAAAATATCGTGTACATATTTTTTAAAATAA [XGTACX_site5072],7.12
23,AGGAAAAACTTGAATGCATGCGCACATTCTAGTTTG [TGCATGCA_site776],6.99

row,Sequence,gcPBM binding intensity (ln)
1,ATATATTTTAGGAGAGTGCATTTAATATTATTTAAT [GTGCAC_site9444],8.99
2,AAATAATTAGAAATAGTGCACATAATTAAGGGATAC,10.1
3,ATTAAAGAGAGACATCAACACACATACGTATGTATA [CACACA_site8393],6.94
4,ATATAATCAACTGCAAAGGTTTAAAAGGAAAAAATA [CACACA_negctrl_site989],6.79
5,GATATATTTTATATATGTACATACAATGGTAAATAT [XGTACX_site2759],7.09
6,GTAAATATTAATAAAAGTACATATGTAGCATATGGA [XGTACX_site5219],7.09
7,TTTTTTTTTTTTTTTTTTTTTTTTTTATGATATATA [GTGCAC_negctrl_site365],6.82
8,ATTATTTGTAATATAACACACACAAAAAAAGACTCG [CACACA_site8487],7.1
9,ACATTAAGACACATTGCACACGTGCACCCATAGAAA [CACACA_site8029],12
10,TTTTTTTTTGTTATGTTGCACTTTGCCATATTATTA [GTGCAC_site9844],7.93
11,AATACAATAAAATAGTGTACATATATATTATGTATA [XGTACX_site8258],6.93
12,TTTTAAAAAAATAAAAAATAATAAAAAAAATAAAAA [CACACA_negctrl_site1693],6.76
13,ATAAATAAATGGTGTTGTACTCTATTATATATATAT [XGTACX_site7835],8.66
14,GCTATTTATTTATATTGTACTTTTTTTTTTTTTTTT [XGTACX_site3624],7.67
15,TCCATCCACATATATGTACACACATATATATATATA [CACACA_site8970],9.43
16,TAAATATATTTATATTGTACATTTATGTTGATACCA [XGTACX_site228],6.88
17,AAAATGGTTTATAAATGTACATATATTATATATAAC [XGTACX_site7959],7.03
18,TGTTTATTTTTTTTATGTACTTATTTTTTATTGCAT [XGTACX_site719],7.61
19,ATTTTTTTATTTTGTGCACACACATAAAAATATATA [CACACA_site762],9.99
20,TCCCCTTAATTTAAAACACACAAACAAATAAGTTAG [CACACA_site5973],6.91
21,TTTTTAATTTTATATACACACATAAAATATATGAAG [CACACA_site3145],7.01
22,TACATATATTTTTATACATGCATAACTTAGGACTTT [TGCATGCA_site113],7.07
